Test results from PubChem BioAssay (NCI).
“And” between values parts separate entries of the source, which are not always exact repeats. Identical values can stand only once. The panel holds about 83,000 compounds, 20% with a hit somewhere; the sample as a whole holds those more often.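 Assay: single dose, 48 h. Readout: percent growth (0 = no net growth; negative = cell death). Active: <10.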 The source made the active and inactive calls.

Test system: MDA-MB-468 breast
Experiment: NCI-60 one-dose screen, 48 h (100 = growth as untreated, 0 = no growth, -100 = all killed)
Details: 10 µM unless noted

With `N#CC1(O)CCCCC1` as the compound, how does the growth read?
Its growth is 108% (inactive).

With `COc1ccc2[nH]c(O)c(/C=c3/cc4c(c(-c5cc(OC)c(OC)c(OC)c5)n3)=Nc3ccccc3-4)c2c1` as the compound, how does the growth read?
The growth was 49.7% (inactive).

`O=C(Nc1ccc(Cl)cc1)c1cc2ccccc2cc1O` was tested. Which growth did it give?
The growth was 21.4% (inactive) and -6.92% (active).

For `CCCCN(C(=O)CC)c1ccccc1`, which growth is on record?
The growth was 106% (inactive).

How did the growth turn out when `CCN1CCN(CC(=O)Nc2nc3ccc(NCc4ccc(Br)cc4)cc3s2)CC1` was run?
The growth was 61.1% (inactive).

With `CSCC[C@@H]1C(=O)N(C)[C@H](C(C)(C)C)N1C(=O)c1ccccc1` as the compound, how does the growth read?
The growth was 105% (inactive).

How did the growth turn out when `CCc1ccc2c(c1)N(CCO)C1=C(C(=O)OC1)C2c1cc(OC)c(OC)c(OC)c1` (stereo not given) was run?
The growth was 2.83% (active).

How did the growth turn out when `Cc1ccccc1C[P+](c1ccccc1)(c1ccccc1)c1ccccc1` was run?
Its growth is -17.6% (active).

For `CC(C)CCN(CCCNc1c2c(nc3cc(Cl)ccc13)CCCC2)CCC(C)C`, which growth is on record?
The growth was 22.6% (inactive).

`C[C@H]1[C@H](C)CC[C@]2(C(=O)O)CC[C@]3(C)C(=CC[C@@H]4[C@@]5(C)C/C(=C/c6ccco6)C(=O)C(C)(C)[C@@H]5CC[C@]43C)[C@H]12` was tested. Which growth did it give?
The growth was -38% [100 µM] (active).

`S=C1CCCC(=S)N1` was tested. Which growth did it give?
The growth was 100% (inactive).

How did the growth turn out when `C=CN(C(=O)N1CCN(c2cc3c(cc2F)c(=O)c(C(=O)O)cn3C2CC2)CC1)c1nc(-c2ccc(OC)cc2)cs1` was run?
Its growth is 13.4% (inactive).

With `CCCCCN1C=C/C(=C\C(=O)N2CCCc3ccccc32)c2ccccc21` as the compound, how does the growth read?
The growth was 40% (inactive).

`O=C(CSc1nnc(-c2cc3c([nH]c4ccccc43)c(-c3cccc(O)c3)n2)n1-c1ccccc1)c1ccccc1` was tested. Which growth did it give?
The growth was 63% (inactive).

How did the growth turn out when `CCOC(=O)c1sc(-c2ccc(OS(=O)(=O)c3ccc(C(C)(C)C)cc3)c(C=O)c2)nc1C` was run?
Its growth is 1.65% (active).

How did the growth turn out when `CCOC(=O)c1c(C)[nH]c2ccc(O)cc12` was run?
The growth was 102% (inactive).

For `CC(=O)Nc1cccc(-n2c(=O)n(C3CC3)c(=O)c3c(Nc4ccc(I)cc4F)n(C)c(=O)c(C)c32)c1`, which growth is on record?
Its growth is 77.2% (inactive).

`CCC(=C(c1ccc(OCCCN(C)C)cc1)c1ccc(OCCCN(C)C)cc1)c1ccc(Cl)cc1` was tested. Which growth did it give?
The growth was -74.4% (active).

`Nc1nc2c(nnn2C2CC(O)C(CO)O2)c(=O)[nH]1` (stereo not given) was tested. Which growth did it give?
The growth was 22.8% (inactive).

For `C#CCOc1ccc(C2=NN(CC3CC3)C3N=C(Cl)c4ncn(CC5CC5)c4N23)cc1OCC#C` (stereo not given), which growth is on record?
The growth was 66.2% (inactive).

Which growth does the source give for `CNCCCn1c2c(c3ccc([N+](=O)[O-])cc3c1=O)C(=O)c1cc(OC)cnc1-2` here?
Its growth is -39.5% (active).

With `COc1cccc(CCC(=O)c2cc3c(N)c(C(=O)Nc4cccc(Cl)c4C)sc3nc2C)c1` as the compound, how does the growth read?
The growth was 15.1% (inactive).

For `CC1CCCC(C(=O)O)C1C(=O)O` (stereo not given), which growth is on record?
The growth was 97% (inactive).

For `Cc1cc(O)cc(-c2c(-c3ccnc(-c4cccnc4)c3)cnn2C)c1`, which growth is on record?
Its growth is 48.1% (inactive).

`O=C1c2nsnc2C(=O)c2c(F)c(F)c(F)c(F)c21` was tested. Which growth did it give?
Its growth is -50.4% (active).

How did the growth turn out when `COc1ccc(-c2oncc2-c2cc(OC)c3c(c2)OCO3)cc1` was run?
Its growth is 10.3% (inactive).

How did the growth turn out when `CC1(C)CC(=O)C2=C(C1)N(c1ccc(OC(F)(F)F)cc1)C(N)=C(C#N)C2c1ccc(Br)cc1F` (stereo not given) was run?
Its growth is 55.7% (inactive).

`Oc1ccc(-c2nnc3c4[nH]ccc4ncn23)cc1` was tested. Which growth did it give?
Its growth is 117% (inactive).

`CCOC(=O)/C(=C\c1ccccc1Cl)P(=O)(OCC)OCC` was tested. Which growth did it give?
The growth was 43.5% (inactive).

Which growth does the source give for `c1ccc(CN2C(c3ccccc3)=Nc3ccccc3C2c2c[nH]c3ccccc23)cc1` (stereo not given) here?
The growth was 12.4% (inactive).

Which growth does the source give for `O=C1C(Br)=CC2C1C1C3CCC3C2(Br)C12OCCO2` (stereo not given) here?
Its growth is 19.4% (inactive).

`C=CCNc1ccccc1` was tested. Which growth did it give?
The growth was 108% (inactive).

For `Cc1ccc2oc(=O)cc(-c3sc(N4CCCCC4)nc3-c3ccccc3)c2c1`, which growth is on record?
Its growth is 102% (inactive).

For `COc1cc2c(cc1-c1c(C)noc1C)ncc1nc(C3CCC(F)(F)CC3)n(C3CCC(OC(F)F)CC3)c12` (stereo not given), which growth is on record?
Its growth is 43.4% (inactive).

Which growth does the source give for `C[C@H](NC(=O)[C@@H]1CSSC[C@@H](NC(=O)c2nc3ccccc3cc2O)C(=O)NCC(=O)N1C)c1ccccc1` here?
Its growth is 41.4% (inactive).

With `O=C(O)CCCc1ccccc1` as the compound, how does the growth read?
Its growth is 109% (inactive).

With `Nc1nc(-c2ccccc2)nc(N)c1N=O` as the compound, how does the growth read?
Its growth is 72.4% (inactive).

For `COc1ccc(-c2c(NC(=O)Nc3ccc(Cl)c(C(F)(F)F)c3)cnn2-c2ccc(S(N)(=O)=O)cc2)cc1`, which growth is on record?
The growth was 26.7% (inactive).

With `O=C1c2cc3c(cc2-c2c1c1ccc(F)cc1c(=O)n2CCCN1CCOCC1)OCO3` as the compound, how does the growth read?
Its growth is 18.5% (inactive).

`Fc1ccc(C2CC(c3cccc(Nc4ccncc4)c3)=NN2c2ccccc2)cc1` (stereo not given) was tested. Which growth did it give?
The growth was -2.33% (active).
